Assay outcomes as filed in PubChem BioAssay.
DT40 TDP1 no CPT – qHTS for Inhibitors of human tyrosyl-DNA phosphodiesterase 1 (TDP1): qHTS in cells in absence of CPT; 15% of 420,000 active; Potency, µM (top dose mostly 46.2 µM), for inactives: top-dose activity change, negative = growth inhibition, actives largely listed as inhibitors; DT40 Tdp1-/- hTDP1 cells, no CPT, ATP luminescence, 48 h; further: potency means the concentration at half of the fitted maximal effect; nearly all actives have a fitted effect of over 55% in size
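Readout: luminescence from CellTiter-Glo after 30 min in the dark at RT. Cells: DT40 Tdp1-/- with stable hTDP1, 400/well. Exposure: compounds alone, ≥48 hr, 37 °C.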
TDP1 inh – inhibitors of human tyrosyl-DNA phosphodiesterase TDP1; recombinant TDP1, AlphaScreen DNA substrate cleavage; Potency, µM (top dose mostly 130 µM), for inactives: top-dose activity change, negative = inhibition, actives largely listed as inhibitors; 0.28% of 350,000 active; further: potency means the concentration at half of the fitted maximal effect; nearly all actives have a fitted effect of over 40% in size
Target sequence (Q9NUW8 whole entry, looked up): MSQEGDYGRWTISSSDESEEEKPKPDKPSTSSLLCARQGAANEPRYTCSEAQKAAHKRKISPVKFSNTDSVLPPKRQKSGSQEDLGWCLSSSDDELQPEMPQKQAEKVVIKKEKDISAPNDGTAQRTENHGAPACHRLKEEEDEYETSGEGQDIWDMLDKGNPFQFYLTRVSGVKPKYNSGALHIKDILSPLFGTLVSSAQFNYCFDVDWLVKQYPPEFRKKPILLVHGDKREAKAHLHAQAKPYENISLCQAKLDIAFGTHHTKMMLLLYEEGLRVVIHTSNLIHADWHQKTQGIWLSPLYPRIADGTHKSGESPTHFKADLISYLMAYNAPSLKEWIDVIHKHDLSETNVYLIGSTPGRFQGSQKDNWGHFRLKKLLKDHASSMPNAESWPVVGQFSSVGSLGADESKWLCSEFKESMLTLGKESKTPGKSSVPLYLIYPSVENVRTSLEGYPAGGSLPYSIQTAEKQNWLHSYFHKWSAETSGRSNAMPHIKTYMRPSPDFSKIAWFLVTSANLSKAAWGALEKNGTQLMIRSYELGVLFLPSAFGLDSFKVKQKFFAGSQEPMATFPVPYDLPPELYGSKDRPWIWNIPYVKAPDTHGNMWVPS
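Steps: enzyme plus compound, 15 min RT; add biotin/phosphotyrosine-FITC oligonucleotide (15 nM final), react 5 min; add donor/acceptor beads (10 ug/ml final), 10 min; read AlphaScreen. Tdp1 at 1 nM final.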
Six1-Eya2 inh – inhibitors of human Six1/Eya2 interaction. Q15475+O00167. AlphaScreen GST-Six1/His-Eya2 binding, biochemical; active compounds read low. activity change, % (no concentration beside the values). 0.56% of 360,000 active; in the data active means activity change below about -65%; inconclusive means mostly about -30% to -63%
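AlphaScreen with GST-Six1 and His-Eya2 (5X mix: 250 nM and 500 nM), glutathione donor and nickel acceptor beads; buffer 50 mM Tris pH 8.0, 300 mM NaCl, 1 mM TCEP; 1 h at 37 C in the dark.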
IL-1B inflam inh – blocks inflammasome-driven IL-1 beta release; THP-1 LPS/ATP IL-1B secretion, AlphaLISA, 16 h; active compounds read low; activity change, % at 57.5 µM; 4.7% of 360,000 active; in the data active means activity change below about -50%; inconclusive means mostly about -30% to -49%
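Secreted IL-1B measured by AlphaLISA bead assay after 16 h compound exposure of THP-1 cells; compounds (final up to 57.5 uM) added 1 h before LPS (250 ng/mL) and ATP (1.25 mM) stimulation; lower signal means less secretion.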
CtBP-E1A inh – CtBP/E1A binding inhibition | AID 651724 | activity change, % (no concentration beside the values) | 0.49% of 340,000 active | AlphaScreen GST-E1A/His-CtBP binding, 1536-well; active compounds read low; in the data active means activity change below about -65%; inconclusive means mostly about -30% to -63%
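Protein mix (5X: 125 nM each GST-E1A, His-CtBP) was incubated with pinned compound 2 h at 37 deg C in dark, in 50 mM Tris pH 8.0 buffer with 300 mM NaCl. Glutathione donor and nickel acceptor beads followed; AlphaScreen signal read after 1 h.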
DT40 TDP1 CPT – growth inhibition of DT40 Tdp1-/-;hTDP1 cells with camptothecin (screen for TDP1 inhibitors); AID 686979; chicken DT40 Tdp1-/-;hTDP1 cells + 20 nM CPT, ATP luminescence, 48 h; Potency, µM (titrated, usually from 46.2 µM), without a hit: top-dose activity change, negative = growth inhibition, most hits filed as inhibitors; 12% of 420,000 active; further: potency means the concentration at half of the fitted maximal effect; nearly all actives have a fitted effect of over 55% in size
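Cell growth measured by CellTiter-Glo luminescence after a minimum 48 h, 37 C compound exposure with 20 nM CPT in Tdp1-knockout DT40 cells stably expressing hTDP1, seeded 400/well; qHTS titration format.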
Active calls of the source: *; ? = inconclusive; / = not tested or not shown. The list is not random: actives were taken first. Their share in the collection is about 18%. Unless noted, the call rests on the fitted dose curve; in most records, active means well fitted curve in the direction sought with a large enough effect; inconclusive means small, poorly fitted or top-dose-only effect, or another doubt; inactive means no such curve, though single readings can be large; an effect the other way counts as inactive or inconclusive. On the % scale 0 is the no-effect control and ±100 the full control effect.

SMILES	DT40 TDP1 no CPT	TDP1 inh	Six1-Eya2 inh	IL-1B inflam inh	CtBP-E1A inh	DT40 TDP1 CPT
COc1ccc(NC(=O)C2=CC(c3cccs3)=NS(=O)(=O)N2C)cc1	?	-3%	-13	-5	-16	?
COc1ccc(-c2nc(Cn3c(SCc4ccccc4F)nc4ccncc43)c(C)o2)cc1OC	21µM*	5%	/	/	/	18µM*
O=C1CC(c2cccc(O)c2)c2cc3c(cc2N1)OCO3 (configuration not stated)	-13%	2%	/	/	/	-1%
CCOC(=O)c1c(NC(=O)Cc2ccccc2)sc2c1CCN(CC)C2	?	/	-1	?	3	?
CCn1nc(C)c2c(-c3ccccc3)cc(=O)n(C(C)C(=O)NCCc3ccccc3)c21 (configuration not stated)	?	6%	/	/	/	18µM*
O=C(COc1ccccc1C(=O)Nc1ccccc1)NCCCCc1ccccc1	18µM*	/	/	/	/	?
O=C(COC(=O)c1ccccc1O)NC(=O)c1ccc(OC(F)F)cc1	2%	0%	0	1	1	-1%
COc1ccc(CCNC(=O)CCn2c(=O)c3ccccc3n(Cc3ccccc3)c2=O)cc1OC	18µM*	-1%	/	/	/	?
COc1ccc(-c2nc3ccccc3s2)cc1NC(=O)c1ccc(C#N)cc1F	/	7%	/	/	/	/
CCOC(=O)[C@H]1[C@H]2COc3ccc(C)cc3[C@@H]2N2C(=O)[C@@H](CO)NC(=O)[C@@]12C	-21%	1%	5	28	-2	0%
CCOC(=O)c1c(Nc2ccc(OCC)cc2)nnc(-c2ccccc2)c1-c1ccccc1	21µM*	/	/	/	/	15µM*
Cc1cc2oc(C(=O)NCC(c3ccco3)N3CCCC3)c(C)c2cc1C (configuration not stated)	21µM*	/	-8	-3	-8	?
ON=C1c2ccccc2-c2cc(Br)ccc21	?	/	-15	-52*	6	7.3µM*
CN1CCc2c(sc(NC(=O)Cc3ccccc3)c2C(N)=O)C1	-2%	/	-1	-1	4	15%
Cc1cc(C)n(-c2nc3ccccc3c(=O)n2OCC(=O)Nc2c(C)cccc2C)n1	18µM*	7%	23	-1	0	?
Cn1c(-c2ccccc2)cnc1NCc1ccc(-c2ccccc2)cc1	?	/	-21	16	-11	26µM*
Cc1ccc(N2CCN(C(=O)C3CCC(=O)N(Cc4ccc(Cl)cc4)C3)CC2)c(C)c1 (configuration not stated)	18µM*	7%	0	-14	-3	18µM*
CC1CCCN(CCCNC(=O)C2CCN(S(=O)(=O)N3CCC4(CC3)OCCO4)CC2)C1 (configuration not stated)	3%	3%	3	-6	/	1%
O=C(NCCC1=CCCCC1)c1ccc(Br)o1	9.2µM*	0%	-1	5	4	8.2µM*
COc1ccc(C=C2SC(=S)N(CCCN3CCOCC3)C2=O)c(OC)c1	16µM*	/	?	-11	-9	?
O=C(CCn1c(=O)c2cccn2c2cccnc21)N1CCN(c2ccccc2F)CC1	23µM*	0%	/	/	/	?
c1ccc(CCn2nnnc2C(c2cccs2)N2CCN(Cc3ccc4c(c3)OCO4)CC2)cc1 (configuration not stated)	23µM*	4%	-21	?	-15	?
CC=Cc1cc2c(c(=O)o1)C(=O)C(O)C(C)O2 (configuration not stated)	2.9µM*	/	4	-101*	-1	3.7µM*
O=C(CSc1nnc2[nH]c(=O)cc(-c3ccccc3)n12)Nc1ccc(F)cc1F	-11%	-8%	/	/	/	8%
O=C(NCc1ccccc1)C(c1ccc(F)cc1)N1CCN(c2ccccc2F)CC1 (configuration not stated)	12µM*	/	0	-21	-2	9.2µM*
SMILES	DT40 TDP1 no CPT	TDP1 inh	Six1-Eya2 inh	IL-1B inflam inh	CtBP-E1A inh	DT40 TDP1 CPT
COc1cc(C(=O)Oc2cccc(/C=N/NC(=O)c3cccnc3)c2)cc(OC)c1OC	9.2µM*	/	3	30	-2	6.5µM*
CCc1ccc(NC(=O)CSc2nc3ccccc3nc2Cc2ccccc2OC)cc1	?	-8%	/	/	/	0%
COc1ccccc1-c1nnc(SCC(=O)NC2CC2)n1C	-2%	1%	9	-2	11	0%
O=C(NCc1ccccc1)C1=C[C@@H](c2csc3ccccc23)C[C@@H](OCCCCO)O1	1.6µM*	6%	-5	-12	3	1.6µM*
Cc1cccc(Nc2nc(N)c([N+](=O)[O-])c(NCCO)n2)c1	?	4%	-12	21	-8	?
O=S(=O)(c1ccccc1)N1CCN(Cc2c(O)ccc3ccccc23)CC1	15%	-1%	-9	?	-6	-19%
Cc1c(NC(=O)COC(=O)c2ccc(Cl)nc2)c(=O)n(-c2ccccc2)n1C	-7%	-9%	2	-13	-10	4%
Cc1ccc(-n2c(C)cc(/C=N/NC(N)=S)c2C)cc1	3.7µM*	8%	?	34	-20	3.7µM*
O=C(CCS(=O)(=O)c1cc(Br)cc2c1N(C(=O)C1CC1)CC2)N1CCN(c2cccc(Cl)c2)CC1	-3%	8%	/	/	/	2%
O=C1ON=C(c2ccccc2)/C1=C/c1ccco1	?	3%	-14	19	23	?
Cc1ccc(C(C(=O)NC2CCCCC2)N(Cc2ccco2)C(=O)Cc2c[nH]c3ccccc23)o1 (configuration not stated)	?	6%	-14	-77*	-5	?
